Screening data (PubChem)
An excerpt weighted towards active compounds, which were near 3.4% of everything screened.
GLS inh – inhibitors of human glutaminase (GLS). O94925. GLS enzymatic activity, qHTS titration. Potency, µM (highest dose often 45.5 µM), for the others: top-dose activity change, negative = inhibition, usual class: inhibitors. hit rate 0.21% among 410,000; further: potency means the concentration at half of the fitted maximal effect; on the % scale 0 is the no-effect control and ±100 the full control effect
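Assay buffer: 45 mM KH2PO4 pH 8.2, 0.02% Tween-20. hKGA acts on L-glutamine (1 mM solution added); product glutamate is reported by an oxidase/peroxidase Amplex Red coupling, with fluorescence taken at baseline and 30 min.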
PKM2 act – activators of human pyruvate kinase M2; Potency, µM (series often up to 57.5 µM), for the others: at the highest dose activation, usual class: activators; AID 1631; hit rate 0.34% among 260,000; P14618; purified PKM2, Kinase-Glo ATP luminescence, activation; response scale: 0% is enzyme alone, no compound; further: potency means the concentration at half of the fitted maximal effect; on the % scale 0 is the no-effect control and ±100 the full control effect; nearly all actives have a fitted effect of over 55% in size
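hPK-M2, >95% pure; 0.1 mM ADP / 0.5 mM PEP final; imidazole pH7.2 buffer w/ 7 mM MgCl2, 50 mM KCl; 1 h RT; Kinase-Glo lum. Intermediate enzyme activity for dual inhibitor/activator qHTS.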
PLK1 PBD inh – blocks phosphopeptide binding to human PLK1 polo-box domain; AID 720504; hit rate 2.8% among 360,000; Plk1 PBD binding of FITC phosphopeptide, fluorescence polarization; Potency, µM, for the others: max response, negative = inhibition, most hits filed as inhibitors; P53350; further: potency means the concentration at half of the fitted maximal effect; series mostly up to about 57 µM; on the % scale 0 is the no-effect control and ±100 the full control effect; nearly all actives have a fitted effect of over 65% in size
Target sequence (P53350 whole entry, looked up, the tested form may be a part): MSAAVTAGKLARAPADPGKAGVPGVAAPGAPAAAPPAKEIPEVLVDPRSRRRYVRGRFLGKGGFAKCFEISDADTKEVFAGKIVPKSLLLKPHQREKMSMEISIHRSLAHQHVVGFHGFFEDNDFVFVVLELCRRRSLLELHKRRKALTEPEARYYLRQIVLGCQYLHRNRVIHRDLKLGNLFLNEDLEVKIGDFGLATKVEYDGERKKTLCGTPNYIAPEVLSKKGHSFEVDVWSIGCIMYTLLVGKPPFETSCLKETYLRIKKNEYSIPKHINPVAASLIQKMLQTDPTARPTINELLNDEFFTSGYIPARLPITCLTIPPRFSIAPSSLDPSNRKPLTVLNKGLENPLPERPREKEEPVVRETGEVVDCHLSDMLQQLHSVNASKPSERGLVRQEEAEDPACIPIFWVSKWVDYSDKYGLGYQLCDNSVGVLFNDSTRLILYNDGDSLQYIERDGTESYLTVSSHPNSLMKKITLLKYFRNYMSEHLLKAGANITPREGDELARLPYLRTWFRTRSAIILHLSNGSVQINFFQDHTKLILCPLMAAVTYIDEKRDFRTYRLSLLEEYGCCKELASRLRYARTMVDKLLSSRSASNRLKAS
VDR inhibitor – vitamin D3 receptor (human) inhibition. VDR-SRC2-3 peptide fluorescence polarization, 2 h. Potency, µM, for inactives: max response, negative = inhibition, usual class: inhibitors. hit rate 0.93% among 400,000. AID 504847; further: potency means the concentration at half of the fitted maximal effect; on the % scale 0 is the no-effect control and ±100 the full control effect
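Fluorescence polarization assay of small-molecule disruption of VDR binding to coregulator peptide SRC2-3. Compounds and controls pin-transferred, then read after 2 h incubation at ambient room temperature.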
Mito fusion yeast – blocks mitochondrial division or promotes mitochondrial fusion. S. cerevisiae fusion-defective mutant growth rescue, CellTiterGlo 48 h. Potency, µM (top dose mostly 46.1 µM), without a hit: at the highest dose growth rescue (activation), hits mostly activators. hit rate 0.23% among 320,000; further: potency means the concentration at half of the fitted maximal effect; % of control where 0% means no effect; nearly all actives have a fitted effect of over 45% in size
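S. cerevisiae fusion-defective temperature-sensitive mutants (e.g. fzo1-1, mgm1-5) grown 48 h at 37C in YPEG (ethanol/glycerol non-fermentable) medium with 23 nl compound per well; growth rescue read as CellTiterGlo luminescence.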
GCN5L2 inh – GCN5L2 (KAT2A) acetyltransferase inhibition; AID 504327; hit rate 0.21% among 390,000; Potency, µM (doses to about 58.9 µM), for the others: at the top dose activity change, negative = inhibition, usual class: inhibitors; GCN5L2 HAT assay, ThioGlo1 CoA-SH fluorescence; Q92830; further: potency means the concentration at half of the fitted maximal effect; on the % scale 0 is the no-effect control and ±100 the full control effect
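Enzyme at 20nM final was mixed with library compounds for 15 min at room temperature. Peptide H3(1-25) at 75uM, acetyl-CoA at 70uM and ThioGlo1 at 50uM were then added. Plates were read immediately and after 20 min (Ex340nm/Em540nm).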
USP1 UbRho – USP1-UAF1 deubiquitinase inhibition validated; hit rate 50% among 50; Ub-Rhodamine cleavage, fluorescence kinetic read; shares compounds with VDR inhibitor; Potency, µM (top dose mostly 56.8 µM), inactives show at the highest dose activity change, negative = inhibition, actives largely listed as inhibitors
VDR confirm – inhibits human vitamin D receptor, primary hit validation. shares compounds with VDR inhibitor. VDR-coactivator inhibition assay, qHTS confirmation. Potency, µM, usual class: inhibitors. hit rate 89% among 840. AID 602199; further: potency means the concentration at half of the fitted maximal effect
VDR FP fluor – VDR (human) coactivator binding inhibition, fluorescein polarization; shares compounds with VDR inhibitor; VDR-coactivator binding, fluorescein fluorescence polarization; Potency, µM (titrated, usually from 57.1 µM), for inactives: top-dose activity change, negative = inhibition, hits mostly inhibitors; hit rate 48% among 840; AID 602200; further: potency means the concentration at half of the fitted maximal effect
VDR bla – VDR (human) inhibition, cell-based beta-lactamase validation; AID 602202; VDR beta-lactamase reporter cells, FRET ratio; cells co-treated with VDR agonist LG190178; Potency, µM (doses to about 46.1 µM), for the others: top-dose activity change, negative = inhibition, most hits filed as inhibitors; shares compounds with VDR inhibitor; hit rate 23% among 840; further: potency means the concentration at half of the fitted maximal effect; on the % scale 0 is the no-effect control and ±100 the full control effect
VDR cytotox – counter-screen for vitamin D receptor inhibitors: cytotoxicity | hit rate 18% among 840 | shares compounds with VDR inhibitor | Potency, µM (highest dose often 48.3 µM), for the others: top-dose activity change, negative = cytotoxicity, hits mostly cytotoxic | cytotoxicity counter-screen, cell viability, qHTS;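 further: potency means the concentration at half of the fitted maximal effect; plate controls were DMSO for no effect and high-concentration cycloheximide for full effect; nearly all actives have a fitted effect of over 75% in size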
* hit, by the source's call; [ ] = another dose, or the depositor's remark. The call rests on the fitted dose curve; in most records, active means well fitted curve in the direction sought with a large enough effect; inconclusive means small, poorly fitted or top-dose-only effect, or another doubt; inactive means no such curve, though single readings can be large; an effect the other way counts as inactive or inconclusive.

What do the screens show for `O=C(CCc1ccc(S(=O)(=O)NC2CCCCC2)cc1)NCc1cccnc1`?
GLS inh: 1.1%; PKM2 act: 6.9%; PLK1 PBD inh: -5.6%; VDR inhibitor: -1.8%; Mito fusion yeast: -2.8%; GCN5L2 inh: -4.8%

How did CN(C)CCCC(=O)c1ccc2c(c1)OCO2 do in these assays?
GLS inh: 1.6%; PKM2 act: 1.3%; PLK1 PBD inh: -10.0%; VDR inhibitor: -19.8%; Mito fusion yeast: -0.7%; GCN5L2 inh: 2.1%

How did CCCCCCC(O)C/C=C\CCCCCCCC(=O)O (stereo not drawn) do in these assays?
GLS inh: 3.0%

What do the screens show for `CC(=O)O[C@@H]1C(=O)[C@@]2(C)[C@H](O)C[C@H]3OC[C@]3(OC(C)=O)[C@@H]2[C@H](OC(=O)c2ccccc2)[C@@]2(O)C[C@H](OC(=O)[C@@H](O)[C@@H](NC(=O)c3ccccc3)c3ccccc3)C(C)=C1C2(C)C` (stereo in doubt)?
VDR inhibitor: 4.4%; GCN5L2 inh: -3.9%[21.4 µM]

What do the screens show for `CCCc1c(OCCCOc2ccc(OCC(=O)O)cc2)ccc(CC=O)c1O`?
VDR inhibitor: 35.5µM*; GCN5L2 inh: inconclusive; USP1 UbRho: 59.1µM*

What do the screens show for `O=C(O)c1ccc(S(=O)(=O)c2ccc([N+](=O)[O-])cc2[N+](=O)[O-])cc1`?
GLS inh: 1.5%; PLK1 PBD inh: 8.44µM*; VDR inhibitor: 22.4µM*; Mito fusion yeast: -70.9%; GCN5L2 inh: -0.2%; VDR confirm: 10.6*; VDR FP fluor: inconclusive; VDR bla: 15.5%; VDR cytotox: -13.8%

What do the screens show for `O=C(O)COc1cccc(-c2ocnc2-c2nc(-c3ccccc3)c(-c3ccccc3)o2)c1`?
VDR inhibitor: inconclusive; GCN5L2 inh: inconclusive; USP1 UbRho: 59.1µM*

What do the screens show for `O=c1[nH]c(/C=C/c2ccccc2)c([N+](=O)[O-])c(=O)[nH]1`?
GLS inh: 0.2%; PKM2 act: 3.2%[11.5 µM]; PLK1 PBD inh: -20.8%; VDR inhibitor: 22.4µM*; Mito fusion yeast: 0.5%; GCN5L2 inh: -23.5%; VDR confirm: 23.8*; VDR FP fluor: inconclusive; VDR bla: 1.7%; VDR cytotox: 25.5%

How did O=C(NCc1ccccn1)[C@@H]1CCCN1C(=O)[C@@H]1CCCN1C(=O)c1ccc(Cl)cc1 do in these assays?
GLS inh: 15.1%; PLK1 PBD inh: -3.1%

What do the screens show for `O=C(CCS(=O)(=O)c1nc(-c2ccc3c(c2)OCO3)cc(C(F)(F)F)n1)Nc1ccc(Br)cc1`?
GLS inh: 4.0%; VDR inhibitor: 12.6µM*; GCN5L2 inh: -12.2%; VDR confirm: 3.16*; VDR FP fluor: 3.55µM*; VDR bla: 23.1µM*; VDR cytotox: inconclusive

What do the screens show for `CSc1ncc(Cl)c(C(=O)Nc2cccc(C)c2)n1`?
GLS inh: -13.0%; PKM2 act: 0.9%; PLK1 PBD inh: -6.9%; VDR inhibitor: 7.4%; Mito fusion yeast: 6.0%; GCN5L2 inh: -11.3%

Results for Cc1ccc(-c2cn3cccnc3n2)cc1NC(=O)Cc1ccccc1 ?
GLS inh: 1.2%; VDR inhibitor: 0.7%; GCN5L2 inh: -2.6%

How did O=C(Nc1ccccn1)c1sc2cc([N+](=O)[O-])ccc2c1Cl do in these assays?
GLS inh: -10.0%; PKM2 act: -19.7%[11.5 µM]; PLK1 PBD inh: 2.67µM*; VDR inhibitor: 31.6µM*; Mito fusion yeast: -8.5%; GCN5L2 inh: inconclusive; VDR confirm: 3.36*; VDR FP fluor: inconclusive; VDR bla: 4.9%; VDR cytotox: -24.1%

How did CC(=O)N1CCN(C(=S)c2ccc(-c3ccc(Cl)cc3)o2)CC1 do in these assays?
GLS inh: -4.4%; PKM2 act: 12.8%; PLK1 PBD inh: 4.74µM*; VDR inhibitor: 50.1µM*; Mito fusion yeast: 1.1%; GCN5L2 inh: -8.7%; VDR confirm: 26.7*; VDR FP fluor: inconclusive; VDR bla: 26.2%; VDR cytotox: 5.3%

What do the screens show for `CC(C)CC(=O)/C(=C\c1ccc(Cl)cc1Cl)n1cncn1`?
GLS inh: -3.0%; PKM2 act: inconclusive; PLK1 PBD inh: inconclusive; VDR inhibitor: 3.98µM*; Mito fusion yeast: 3.0%; GCN5L2 inh: 3.3%; VDR confirm: 3.77*; VDR FP fluor: inconclusive; VDR bla: 16.4µM*; VDR cytotox: 14.6µM*

Results for C=CCOc1cccc(C(=O)/C=C2/C(=O)Nc3ccccc32)c1 ?
GLS inh: 20.5%; PLK1 PBD inh: inconclusive; VDR inhibitor: inconclusive; Mito fusion yeast: 24.7%; GCN5L2 inh: -7.7%; VDR confirm: 8.44*; VDR FP fluor: 8.91µM*; VDR bla: inconclusive; VDR cytotox: inconclusive

How did CCOC(=O)c1ccc2c(c1)N(Cc1cccc([N+](=O)[O-])c1)C(=O)c1ccccc1S2 do in these assays?
GLS inh: -1.8%; VDR inhibitor: 7.6%; GCN5L2 inh: 10.7%

What do the screens show for `NC(=O)c1ccc(NCCc2cccs2)cc1`?
GLS inh: 37.5%; PLK1 PBD inh: -3.5%

What do the screens show for `CC1=C(C(=O)Nc2ccc(C)cc2C)C(CC(C)C)n2nc(SCc3ccccc3C)nc2N1` (stereo not drawn)?
GLS inh: 1.8%; VDR inhibitor: 13.8%; GCN5L2 inh: -5.3%
